Activity calls are given as the source filed them. Unless noted, how the calls were made is not given here.
What was measured:
[1] = anti-His antibody binders, primary screen, artefact control for SMM control protein annotation, biochemical, small-molecule microarray, 635 nm fluorescence (AID 1128); conditions: anti-His Alexa647 antibody binding, higher = more signal;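 further: score merges feature fluorescence with signal-to-noise for each printed compound spot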
[2] = system: Human papillomavirus type 1a E7 protein (residues 1-88); test: HPV1a E7 small-molecule binders, primary screen, biochemical, small-molecule microarray, residues 1-88, 635 nm (AID 1129); conditions: small-molecule microarray binding, fluorescence 635 nm; higher = more signal
[3] = target: Focal adhesion kinase 1 (Homo sapiens) (UniProt Q05397); test: small-molecule microarray binders of FAK, primary screen, biochemical, 635/667 nm fluorescence, BSA, DTT (AID 1130); conditions: PTK2 binding, 635 nm fluorescence, higher = more signal;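 further: composite of spot emission at 667 nm and signal to noise over triplicate slides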
Chain of Focal adhesion kinase 1 (Homo sapiens) (Q05397 whole entry, looked up): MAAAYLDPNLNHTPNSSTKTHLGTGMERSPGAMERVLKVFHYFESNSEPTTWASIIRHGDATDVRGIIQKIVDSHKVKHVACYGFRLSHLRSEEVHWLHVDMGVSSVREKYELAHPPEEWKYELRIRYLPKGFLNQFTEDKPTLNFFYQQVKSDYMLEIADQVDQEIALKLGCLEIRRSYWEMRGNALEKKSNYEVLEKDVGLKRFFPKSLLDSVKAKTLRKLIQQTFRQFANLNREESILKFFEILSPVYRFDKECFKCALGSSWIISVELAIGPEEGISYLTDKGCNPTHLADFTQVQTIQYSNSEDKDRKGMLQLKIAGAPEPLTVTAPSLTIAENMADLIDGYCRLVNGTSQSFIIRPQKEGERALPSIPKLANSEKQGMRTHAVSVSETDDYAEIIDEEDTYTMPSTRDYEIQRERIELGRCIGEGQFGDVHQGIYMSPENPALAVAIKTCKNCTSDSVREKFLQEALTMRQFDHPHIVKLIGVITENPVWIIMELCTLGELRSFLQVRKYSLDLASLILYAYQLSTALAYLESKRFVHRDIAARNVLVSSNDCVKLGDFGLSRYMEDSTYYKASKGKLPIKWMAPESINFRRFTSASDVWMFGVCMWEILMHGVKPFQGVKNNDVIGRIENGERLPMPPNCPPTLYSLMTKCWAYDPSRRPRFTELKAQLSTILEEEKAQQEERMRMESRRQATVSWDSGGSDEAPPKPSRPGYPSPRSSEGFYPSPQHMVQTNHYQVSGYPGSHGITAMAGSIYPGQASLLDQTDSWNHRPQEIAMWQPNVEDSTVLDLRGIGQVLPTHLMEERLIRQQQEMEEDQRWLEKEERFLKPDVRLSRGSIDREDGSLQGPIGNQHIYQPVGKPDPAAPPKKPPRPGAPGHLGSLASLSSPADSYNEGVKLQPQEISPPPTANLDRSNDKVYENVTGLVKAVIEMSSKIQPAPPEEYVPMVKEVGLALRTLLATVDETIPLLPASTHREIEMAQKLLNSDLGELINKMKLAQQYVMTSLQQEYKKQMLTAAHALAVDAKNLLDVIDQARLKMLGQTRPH

[4] = system: Fibrinogen (Alexa647-labelled); test: fibrinogen binders on compound microarrays, profiling panel, artefact control for SMM control-protein annotation, biochemical, small-molecule microarray, 635/667 nm fluorescence (AID 1131); conditions: fibrinogen-A647 binding fluorescence, higher = more signal;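 further: z-score merges 667 nm fluorescence with per-spot signal-to-noise over triplicate slides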
[5] = target: Follistatin (Homo sapiens) (UniProt P19883); test: follistatin binders on small-molecule microarrays, primary screen, biochemical, small-molecule microarray, 635/667 nm fluorescence (AID 1132); conditions: FST binding, 635 nm fluorescence, higher = more signal
Chain of Follistatin (Homo sapiens) (P19883 whole entry, looked up): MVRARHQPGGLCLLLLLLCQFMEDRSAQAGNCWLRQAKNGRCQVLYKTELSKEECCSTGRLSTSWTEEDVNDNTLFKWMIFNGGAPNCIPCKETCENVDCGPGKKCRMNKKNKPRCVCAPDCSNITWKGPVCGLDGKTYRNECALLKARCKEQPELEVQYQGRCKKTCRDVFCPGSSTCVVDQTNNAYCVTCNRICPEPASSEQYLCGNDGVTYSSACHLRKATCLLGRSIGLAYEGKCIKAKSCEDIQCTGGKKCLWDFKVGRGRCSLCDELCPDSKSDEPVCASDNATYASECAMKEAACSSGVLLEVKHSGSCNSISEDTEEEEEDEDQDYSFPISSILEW

[6] = target: Fibroblast growth factor 2 (Homo sapiens) (UniProt P09038); test: FGF2 binders on small-molecule microarrays, primary screen, biochemical, small-molecule microarray, 635/667 nm fluorescence (AID 1133); conditions: small-molecule microarray binding, FGF2, fluorescence 635/667; higher = more signal
Chain of Fibroblast growth factor 2 (Homo sapiens) (P09038 whole entry, looked up): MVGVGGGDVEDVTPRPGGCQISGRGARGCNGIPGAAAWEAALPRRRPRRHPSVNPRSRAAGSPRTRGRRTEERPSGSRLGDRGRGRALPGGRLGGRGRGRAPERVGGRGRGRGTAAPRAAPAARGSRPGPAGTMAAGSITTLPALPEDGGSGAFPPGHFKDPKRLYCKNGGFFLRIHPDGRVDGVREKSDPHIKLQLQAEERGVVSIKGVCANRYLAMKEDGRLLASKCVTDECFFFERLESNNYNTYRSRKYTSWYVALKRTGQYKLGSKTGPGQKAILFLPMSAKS

[7] = mitochondrial membrane potential change in A549 cells, profiling panel, cell-based, JC-1 fluorescence, basal, 24 h, 100 nL (AID 1138); conditions: higher = more signal;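 further: A549 lung adenocarcinoma cells under basal conditions with no added stimulus; test concentration not given here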
Lefty1 = Lefty1 binders on small-molecule microarrays, primary screen, biochemical, small-molecule microarray, 635/667 nm fluorescence (AID 1139); conditions: small-molecule microarray binding, fluorescence 635/667; higher = more signal
[8] = system: wheat germ agglutinin (Triticum aestivum), Alexa647-labelled; test: wheat germ agglutinin binders on compound microarrays, profiling panel, artefact control for SMM control-protein annotation, biochemical, small-molecule microarray, 635/667 nm fluorescence (AID 1140); conditions: WGA-A647 binding, 635 nm fluorescence, higher = more signal;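 further: score merges 667 nm feature emission with signal to noise over triplicate slides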
[9] = target: Luciferin 4-monooxygenase (Photinus pyralis) (UniProt P08659); test: firefly luciferase enzyme inhibitors, primary screen, biochemical, luminescence, purified enzyme, 2006 set (AID 1141); conditions: SteadyGlo luminescence, 30 min, higher = more signal, called active from +8 up or from −8 down;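 further: cell-free assay with purified firefly luciferase at 100 ng per well in PBS; test concentration not given here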
Chain of Luciferin 4-monooxygenase (Photinus pyralis) (P08659 whole entry, looked up): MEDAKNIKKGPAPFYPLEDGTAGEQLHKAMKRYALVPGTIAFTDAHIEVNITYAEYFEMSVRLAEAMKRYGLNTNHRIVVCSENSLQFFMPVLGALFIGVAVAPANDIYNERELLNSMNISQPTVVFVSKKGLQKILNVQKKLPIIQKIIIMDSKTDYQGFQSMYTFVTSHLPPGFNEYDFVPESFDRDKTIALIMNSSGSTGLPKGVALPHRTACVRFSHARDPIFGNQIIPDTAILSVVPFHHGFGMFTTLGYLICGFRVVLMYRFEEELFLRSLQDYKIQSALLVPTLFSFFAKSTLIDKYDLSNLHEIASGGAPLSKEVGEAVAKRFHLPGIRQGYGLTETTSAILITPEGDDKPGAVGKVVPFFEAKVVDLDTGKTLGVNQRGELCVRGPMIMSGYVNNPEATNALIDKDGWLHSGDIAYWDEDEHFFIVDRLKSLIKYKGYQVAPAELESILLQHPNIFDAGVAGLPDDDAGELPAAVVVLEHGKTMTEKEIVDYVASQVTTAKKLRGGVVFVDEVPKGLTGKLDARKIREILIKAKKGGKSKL

[10] = system: Wnt5a (protein binding on small-molecule microarray); test: Wnt5a binders on small-molecule microarray, primary screen, biophysical, 635/667 nm fluorescence (AID 1142); conditions: 635 nm fluorescence, higher = more signal;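 further: fluorescence read at 667 nm with signal to noise per printed feature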
[11] = cell viability in Huh7 cells, primary screen, cytotoxicity control for HCV replication inhibitor project, CellTiter-Glo luminescence, basal, 48 h (AID 1143); conditions: Huh7 HCV replicon, higher = more signal, called active from +8 up or from −8 down;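 further: Huh7 hepatoma cells carrying a hepatitis C replication reporter with no stimulus; test concentration not given here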
[12] = P. aeruginosa biofilm formation inhibitors, primary screen, PAO1 strain, BacTiter-Glo luminescence, LB-PBS (AID 1144); conditions: 12 h, higher = more signal
[13] = CREB reporter modulators without forskolin, primary screen, cell-based, PC12, CRE-LacZ reporter, unstimulated (AID 1145); conditions: no forskolin, luminescence, 4.5 h, higher = more signal, called active from +8 up or from −8 down
[14] = CREB reporter modulators under forskolin, primary screen, cell-based, PC12, CRE-LacZ reporter, forskolin-stimulated (AID 1146); conditions: luminescence, 4.5 h, higher = more signal, called active from +8 up or from −8 down;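 further: PC12 cells with 6xCRE LacZ reporter stimulated by forskolin 10 µM; beta-galactosidase reporter signal reflecting CREB driven transcription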
[15] = target: Streptavidin (Streptomyces avidinii) (UniProt P22629); test: streptavidin binders on small-molecule microarray, primary screen, artefact control for SMM compound annotation, biophysical, 635/667 nm fluorescence (AID 1147); conditions: streptavidin binding, higher = more signal;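 further: signal reflects streptavidin binding to arrayed compounds as a control protein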
Chain of Streptavidin (Streptomyces avidinii) (P22629 whole entry, looked up): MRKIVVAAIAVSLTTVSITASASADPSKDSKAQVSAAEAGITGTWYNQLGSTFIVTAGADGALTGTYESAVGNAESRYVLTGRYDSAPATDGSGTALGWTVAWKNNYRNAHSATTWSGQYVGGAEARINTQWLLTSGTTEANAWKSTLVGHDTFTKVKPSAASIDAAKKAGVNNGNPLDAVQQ

[16] = small-molecule binders of probe aInhba, primary screen, biochemical, small-molecule microarray, 635/667 nm fluorescence (AID 1148); conditions: higher = more signal;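 further: score merges 667nm spot fluorescence with signal-to-noise for antibody binding to printed compounds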
Torsin-1A (Homo sapiens) [17] = target: Torsin-1A (Homo sapiens) (UniProt O14656); test: torsin A binders from cell lysate, primary screen, small-molecule microarray, wild-type, 635/667 nm (AID 1149); conditions: COS7 hTOR1A-WT lysate, 635 nm fluorescence, higher = more signal
Chain of Torsin-1A (Homo sapiens) (O14656 whole entry, looked up): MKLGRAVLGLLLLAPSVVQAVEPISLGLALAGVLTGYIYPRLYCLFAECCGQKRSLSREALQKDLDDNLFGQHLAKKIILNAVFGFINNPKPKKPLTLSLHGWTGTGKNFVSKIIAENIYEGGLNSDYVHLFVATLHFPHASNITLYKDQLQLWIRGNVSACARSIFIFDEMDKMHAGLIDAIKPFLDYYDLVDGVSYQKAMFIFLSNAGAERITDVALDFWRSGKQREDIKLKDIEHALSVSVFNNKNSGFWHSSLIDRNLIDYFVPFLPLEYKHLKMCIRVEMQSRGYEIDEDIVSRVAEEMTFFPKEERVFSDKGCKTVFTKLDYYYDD

Torsin-1A (Homo sapiens) [18] = target: Torsin-1A (Homo sapiens) (UniProt O14656); test: small-molecule binders of mutant TOR1A in lysate, primary screen, cell lysate, small-molecule microarray, COS7 lysate, 635/667 nm fluorescence (AID 1150); conditions: COS7 hTOR1A mutant lysate, 635 nm fluorescence, higher = more signal;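 further: score pools 667 nm emission and signal to noise measuring lysate protein binding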
[19] = system: Sonic hedgehog protein (Shh); test: small-molecule binders of Shh protein, primary screen, biochemical, small-molecule microarray, 635/667 nm fluorescence (AID 1151); conditions: small-molecule microarray binding, 635 nm fluorescence; higher = more signal;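 further: Shh protein binding to compounds spotted on small-molecule microarray slides; score combines spot fluorescence intensity with signal-to-noise across triplicate slides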

Compound	composite z-score [1]	composite z-score [2]	composite z-score [3]	composite z-score [4]	composite z-score [5]	composite z-score [6]	z-score [7]	composite z-score (Lefty1)	composite z-score [8]	z-score [9]	composite z-score [10]	z-score [11]	z-score [12]	z-score [13]	z-score [14]	composite z-score [15]	composite z-score [16]	composite z-score (Torsin-1A (Homo sapiens) [17])	composite z-score (Torsin-1A (Homo sapiens) [18])	composite z-score [19]
CCCC[C@@H](O)C1=C(COc2ccccc2)C[C@H]2C(=O)N(Cc3ccccc3)C(=O)[C@H]2[C@H]1CO	-0.412	-0.0512	-0.0235	0.832	0.269	0.275	0.85	0.634	0.371	-1.25 (inactive)	-0.143	-2.03 (inactive)	0.436 (inactive)	7.39 (inactive)	-0.695 (inactive)	-0.0098	-0.239	-0.152	0.107	0.491
COc1ccc([Si](C)(C)[C@@H]2[C@@H](CCO)O[C@]3(C(=O)N(Cc4ccccc4)c4ccc(N5C(=O)c6cccc7cccc5c67)cc43)[C@H]2C)cc1	-0.435	-0.0814	0.15	-0.304	-0.384	-0.176	-0.0894	-0.52	0.342	-1.04 (inactive)	-0.328	-4 (inactive)	-0.441 (inactive)	2.39 (inactive)	0.302 (inactive)	0.305	-0.179	-1.07	-0.909	-0.204
O=C(O)[C@@H]1[C@@H]2C(=O)N(c3ccccc3)C(=O)[C@@H]2C[C@@H]1Sc1ccccc1	-0.102	-0.683	0.236	-1.02	-1.19	-1.16	-0.677	-1.07	0.627	1.35 (inactive)	-0.129	0.739 (inactive)	0.956 (inactive)	0.379 (inactive)	0.774 (inactive)	-0.237	-0.389	-0.402	-1.03	-1.45
C=CC[C@]1(C(=O)N2CCOCC2)COC(c2ccc(OCCCO)cc2)=N1	2.4	1.3	0.555	0.837	1.33	0.386	-0.772	0.768	0.959	0.566 (inactive)	0.0993	-2.76 (inactive)	-0.974 (inactive)	2.01 (inactive)	-0.778 (inactive)	1.76	0.166	1.74	2.16	0.935
CC(C)(C)OC(=O)CC[C@@]1(C(=O)NCC(O)CO)N=C(c2ccc(OCCCO)cc2)O[C@@H]1c1ccccc1CN=[N+]=[N-] (stereo not given in full)	1.41	0.98	0.426	0.91	0.716	0.337	0.404	-0.0839	0.299	-1.78 (inactive)	0.167	0.0366 (inactive)	-0.719 (inactive)	1.98 (inactive)	-0.424 (inactive)	1.14	-0.0021	1.48	0.654	-0.157
COCCOC(=O)N1C(=O)[C@@]2(c3cc(C#CCNC(N)=O)ccc31)[C@H](C(N)=O)[C@H]1C(=O)O[C@H](c3ccccc3)[C@H](c3ccccc3)N1[C@@H]2c1ccccc1OCCO	0.193	0.956	0.538	0.834	1.38	1.5	-1.17	0.684	0.403	-1.07 (inactive)	0.273	0.406 (inactive)	-0.0139 (inactive)	-0.465 (inactive)	0.0355 (inactive)	0.0571	0.183	0.112	0.25	0.878
NC(=O)NCC#Cc1ccc2c(c1)[C@]1(C(=O)N2)[C@H](C(=O)N2CCN(c3ncccn3)CC2)[C@H]2C(=O)O[C@H](c3ccccc3)[C@H](c3ccccc3)N2[C@@H]1c1ccc(O)cc1	1.43	1.14	0.244	0.768	1.37	1.3	-0.982	0.36	0.542	-0.598 (inactive)	0.364	-0.0243 (inactive)	0.407 (inactive)	-0.467 (inactive)	-0.43 (inactive)	0.328	-0.352	0.0312	0.377	0.905
C#CCN([C@@H](Cc1ccccc1)C(=O)OC)[C@@H](/C=C/C1CC1)[C@H](O)Cc1ccccc1	-0.429	-0.515	-0.157	-0.873	0.722	-0.0248	3.45	0.166	0.0211	0.412 (inactive)	-0.476	-3.22 (inactive)	0.398 (inactive)	1.67 (inactive)	-0.0949 (inactive)	-0.676	-0.157	0.239	-0.211	0.314
CCCNC(=O)[C@@]1(C)c2ccccc2C(=O)N(c2ccc(C)cn2)[C@H]1c1ccc(CO)cc1	0.0998	-0.268	0.23	-1.78	0.169	-0.465	0.672	-0.0558	-0.311	-0.714 (inactive)	-0.297	0.242 (inactive)	-0.31 (inactive)	1.29 (inactive)	-0.0049 (inactive)	-0.516	0.0398	0.399	0.266	0.224

— PubChem BioAssay
